From the supplement of paper PMC6555819

Experiments:
Test in all cases: PBM binding z-score (relative to random genomic background probes); higher = stronger binding; sequences stand for … in GC…GCGATTGACAGCGTAGAATGAAGG
[1] = system: FXR:RXRa (NR concentration 270 nM, RXRa partner concentration 90 nM)
Summary of the method: (§1)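 Binding buffer was PBS pH 7.4 with 2% milk, 0.02% Triton X-100, 1 mM DTT, 0.2 mg/mL BSA and 0.4 mg/ml salmon testes DNA. In it, ligand-free nuclear receptor dimers were incubated 1 h on custom Agilent 4×180K protein-binding microarrays carrying double-stranded probes. Antibodies against each partner (one per run) detected binding, and z-scores were calculated against random background probes after regression normalization of scanned fluorescence.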

[2] = system: LXRa:RXRa (NR concentration 270 nM, RXRa partner concentration 90 nM)
Summary of the method: as §1

[3] = system: LXRa homodimer (NR concentration 270 nM)
Summary of the method: as §1

[4] = system: LXRb:RXRa (NR concentration 270 nM, RXRa partner concentration 90 nM)
Summary of the method: as §1

[5] = system: LXRb homodimer (NR concentration 270 nM)
Summary of the method: as §1

[6] = system: PPARa:RXRa (NR concentration 270 nM, RXRa partner concentration 90 nM)
Summary of the method: as §1

[7] = system: PPARg:RXRa (NR concentration 180 nM, RXRa partner concentration 90 nM)
Summary of the method: as §1

[8] = system: PPARg:RXRa 270nM:90nM, anti-RXR (NR concentration 270 nM, RXRa partner concentration 90 nM)
Summary of the method: as §1

[9] = system: PPARg:RXRa 30nM:10nM, anti-RXR (NR concentration 30 nM, RXRa partner concentration 10 nM)
Summary of the method: as §1

[10] = system: PPARg:RXRa 90nM:30nM, anti-RXR (NR concentration 90 nM, RXRa partner concentration 30 nM)
Summary of the method: as §1

[11] = system: PPARg:RXRa DBDmut IVT, anti-RXR (DBD mutation: RXRa K156A/R161A, NR concentration 270 nM, RXRa partner concentration 90 nM)
Summary of the method: as §1

[12] = system: PPARg:RXRa IVT, anti-PPARg (NR concentration 270 nM, RXRa partner concentration 90 nM)
Summary of the method: as §1

[13] = system: PPARg DBDmut:RXRa IVT, anti-PPARg (DBD mutation: PPARg1 K132A/R137A, NR concentration 270 nM, RXRa partner concentration 90 nM)
Summary of the method: as §1

[14] = system: PPARg DBDmut IVT, anti-PPARg (DBD mutation: PPARg1 K132A/R137A, NR concentration 270 nM)
Summary of the method: as §1

[15] = system: PPARg homodimer (NR concentration 180 nM)
Summary of the method: as §1

[16] = system: PXR:RXRa (NR concentration 270 nM, RXRa partner concentration 90 nM)
Summary of the method: as §1

[17] = system: PXR homodimer (NR concentration 270 nM)
Summary of the method: as §1

[18] = system: RARa:RXR (NR concentration 270 nM, RXRa partner concentration 90 nM)
Summary of the method: as §1

[19] = system: RARa homodimer (NR concentration 270 nM)
Summary of the method: as §1

[20] = system: RARb:RXRa (NR concentration 270 nM, RXRa partner concentration 90 nM)
Summary of the method: as §1

Sequence	PBM binding z-score [1]	PBM binding z-score [2]	PBM binding z-score [3]	PBM binding z-score [4]	PBM binding z-score [5]	PBM binding z-score [6]	PBM binding z-score [7]	PBM binding z-score [8]	PBM binding z-score [9]	PBM binding z-score [10]	PBM binding z-score [11]	PBM binding z-score [12]	PBM binding z-score [13]	PBM binding z-score [14]	PBM binding z-score [15]	PBM binding z-score [16]	PBM binding z-score [17]	PBM binding z-score [18]	PBM binding z-score [19]	PBM binding z-score [20]
CGAACGAGTGCATGAGTTGATAGCAAATGCCGAT	-0.259	-0.143	-0.369	-0.0215	-0.861	0.127	0.68	0.262	-0.00177	-0.142	-0.266	-0.442	-0.401	0.0555	-0.0589	0.62	0.717	0.133	-0.713	0.209
CAAACTAGGTCAAAAGTCAAAGTCGAGCCAACCA	4.73	3.95	0.814	2.97	0.644	6.39	11.9	9.92	9.77	11	8.48	8.18	0.975	1.19	1.78	2.68	-0.0368	4.56	0.778	3.78
CCTACTGGCCCATCAGGTCATTGATATCAACGTT	1.56	1.2	1.15	1.63	0.0775	1.62	0.503	1.07	0.112	0.701	-0.199	1.1	-0.917	0.381	1.47	1.61	0.678	1.83	0.604	1.71
CGTCCAAGGTCATAGGAGGTCAGTGCAGACAGAT	7.64	7.34	5.11	6.24	1.16	5.7	5.88	5.67	2.19	4.56	3.55	4.57	0.589	1.49	4.86	6.81	4.62	6.21	2.75	5.33
TCTATTAGTTGAAGGGCGACCGACGAGTCCGTTT	0.994	1.03	0.292	0.778	0.384	0.661	-0.000303	2.13	3.99	2.9	2.51	0.299	0.865	1.2	0.852	0.655	0.886	0.0781	0.844	0.714
GCAAACAGGTGAAACGCAGGTAACTCAGGGTGGC	-0.182	-0.0525	-0.463	-0.425	-0.88	0.919	0.672	0.158	-0.786	-0.33	2.26	1.32	-0.68	-0.00566	-0.416	-0.255	-0.519	0.397	-0.686	0.596
GCTAGTAGATCAAGGTTAAGAAAGACTAAGCTAA	0.0668	0.637	-0.651	0.372	-0.999	1.46	1.22	2.22	0.524	1.57	1.22	0.943	-0.176	-0.411	-0.263	0.229	0.0369	0.542	0.169	0.561
AGAACCAGGGCAATGAGTTGATAGCACGGGTGGC	-0.133	-0.319	-0.429	-0.657	-0.564	0.717	1.19	0.451	-0.539	0.047	2.95	2.68	0.333	-0.225	-0.0189	0.171	0.97	-0.324	-0.0861	0.985
CGTCCAAGGTCACAGGTCAGTGAAGAGATGACGG	7.44	5.62	1.31	4.1	0.374	6.12	7.73	6.93	3.6	5.82	4	5.24	0.709	0.624	2.75	4.99	0.786	6.06	1.32	5.63
CGTCCAAGGTCATAGGACGTCAGTGAAGACAGAT	7.14	5.2	0.696	3.88	0.284	5.43	4.73	5.14	1.6	3.51	2.61	3.41	0.547	0.692	1.99	4.09	1.1	4.61	1.29	4.77
TACCCTAGGTCAGATCGGGCCAGTATACGCTATA	2.3	4.7	5.49	2.57	2.46	1.98	1.12	1.34	0.45	1.33	0.709	2.17	0.146	-0.236	0.849	1.37	-0.0848	1.8	0.123	3.19
GCAGACAGGTGAAACGCAGGTAGCTCAGGGTGGC	-0.298	-0.318	-0.974	-0.61	-1.08	0.412	0.213	-0.178	-0.645	-0.382	1.07	0.347	-0.762	-0.471	-0.599	-0.573	-0.785	-0.358	-0.976	0.536
AGTCCAAGTTCAGGACGAGGTAACGTAAAGCACG	1.19	0.849	0.0911	0.596	-0.522	1.35	0.826	0.394	0.136	0.0902	-0.641	0.15	-0.559	-0.0596	0.572	1.93	0.749	1.34	-0.0097	2.56
CCGACTGGGGCAAAGGTTACAATACTCAGTACGA	1.77	1.65	0.0321	2.42	-0.618	5.62	12.1	9.57	11.1	11.3	4.99	6.06	0.209	0.0744	1.56	2.63	-0.0818	4.23	0.27	2.55
GCGACTGGGGCAGAGCAGGTTACCATAAGGTTGG	0.158	-0.389	-0.79	-0.197	-1.19	0.462	0.564	0.0587	-1.01	-0.178	3.52	2.22	-0.693	-0.694	-0.578	-0.201	-0.162	-0.103	-0.568	0.569
